Test results published in PubChem BioAssay (NCATS).
Results filed as inconclusive are left out. Active and inactive are the calls of the source. Unless noted, calls come from the whole dose curve; as a rule, active = well fitted curve in either direction with a large enough effect (not every such curve was filed as active); inconclusive = small, poorly fitted or top-dose-only effect, or another doubt; inactive = flat fitted curve, though single readings scatter.

Tests used:
[1] = biological target: Lysosomal acid glucosylceramidase (Homo sapiens) (UniProt P04062); test: Glucocerebrosidase-p2 (AID 348; in the data active = potency below about 10 µM; note: potency is the fitted concentration of half-maximal effect); conditions: purified GBA, blue fluorogenic substrate, 40 min
Lysosomal acid glucosylceramidase (Homo sapiens), sequence (P04062 whole entry, looked up): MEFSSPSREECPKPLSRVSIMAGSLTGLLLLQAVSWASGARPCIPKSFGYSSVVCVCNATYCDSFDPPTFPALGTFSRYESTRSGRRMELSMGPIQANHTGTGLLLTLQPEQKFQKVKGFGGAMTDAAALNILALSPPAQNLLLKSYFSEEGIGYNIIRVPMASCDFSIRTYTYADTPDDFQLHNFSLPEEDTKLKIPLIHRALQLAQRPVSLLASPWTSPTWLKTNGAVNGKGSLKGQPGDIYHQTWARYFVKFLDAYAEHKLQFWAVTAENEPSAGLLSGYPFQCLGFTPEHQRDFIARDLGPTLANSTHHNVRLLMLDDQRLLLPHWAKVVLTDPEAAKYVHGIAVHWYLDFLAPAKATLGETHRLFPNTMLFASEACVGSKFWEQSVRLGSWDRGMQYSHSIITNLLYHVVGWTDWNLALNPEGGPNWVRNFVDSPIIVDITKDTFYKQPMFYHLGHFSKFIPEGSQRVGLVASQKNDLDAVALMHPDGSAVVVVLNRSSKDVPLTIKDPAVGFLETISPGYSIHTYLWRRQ
In short: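 Compounds titrated from 0.6 nM upwards against 0.2 nM enzyme in pH 5.9 citric acid/KH2PO4, taurocholate, tween-20; blue fluorogenic substrate 80 uM, 40 min room temperature, stopped and read Ex 365/Em 440 for AC50.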

[2] = AP1 Signaling Pathway (AID 357); conditions: ME-180 AP-1-bla reporter, EGF-induced, beta-lactamase ratio, 5 h; at 7.69 µM (top of the series) unless noted;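 note: ME-180 reporter cells stimulated with EGF at its EC50 level; % is set by controls: 0 for no effect and ±100 for the full control effect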
In short: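 AP-1-bla ME-180 cells, Opti-MEM + 0.5% dialyzed FBS, plated overnight 37 °C. Cpd titration + EC50 EGF, 5 h 37 °C. CCF4 2.5 h RT; ex 405, em 460/530 ratio → %activity, AC50.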

[3] = biological target: Cytochrome P450 1A2 (Homo sapiens) (UniProt P05177); test: p450-cyp1a2 (AID 410; calls by dose curve; note: potency is the fitted concentration of half-maximal effect;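 for activity change, negative = inhibition: -100% = full effect of reference inhibitor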); conditions: recombinant CYP1A2, luciferin-ME demethylation, luminescence; series mostly up to 57 µM
Cytochrome P450 1A2 (Homo sapiens), sequence (P05177 whole entry, looked up): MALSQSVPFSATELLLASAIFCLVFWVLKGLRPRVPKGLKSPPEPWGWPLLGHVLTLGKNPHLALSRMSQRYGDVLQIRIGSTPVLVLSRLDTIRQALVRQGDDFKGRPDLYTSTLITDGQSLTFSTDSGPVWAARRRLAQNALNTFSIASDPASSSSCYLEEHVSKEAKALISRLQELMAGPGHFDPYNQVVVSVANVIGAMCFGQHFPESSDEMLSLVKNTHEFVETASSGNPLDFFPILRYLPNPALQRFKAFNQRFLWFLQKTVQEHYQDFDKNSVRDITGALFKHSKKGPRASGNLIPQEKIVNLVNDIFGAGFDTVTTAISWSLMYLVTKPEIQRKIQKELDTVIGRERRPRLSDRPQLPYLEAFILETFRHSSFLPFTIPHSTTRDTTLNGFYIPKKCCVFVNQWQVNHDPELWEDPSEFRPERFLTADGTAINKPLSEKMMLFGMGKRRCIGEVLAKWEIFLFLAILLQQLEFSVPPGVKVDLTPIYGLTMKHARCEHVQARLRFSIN
In short: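 Luminescent readout of luciferin formed from Luciferin-ME by human CYP1A2; data normalized against complete inhibition by 57 uM furafylline. Enzyme 20nM, substrate 100uM at Km, 100mM KPO4 buffer, 60 min reaction at room temperature.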

[4] = NFAT Signaling Pathway (AID 444); conditions: Jurkat NFAT-bla M1, carbachol, beta-lactamase ratio, 5 h; at 7.69 µM (top of the series) unless noted;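 note: carbachol stimulus at about its EC50 of 1 µM final; % is set by controls: 0 for no effect and ±100 for the full control effect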
In short: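 Jurkat cells carrying an NFAT-driven β-lactamase reporter and co-transfected muscarinic M1 receptor were treated with compound plus carbachol (1 uM final, an EC50 level) for 5 h at 37 °C. CCF4 loading followed for 1 h at RT; 460/530 nm ratio gave %activity.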

[5] = Stat Signaling Pathway (AID 446); conditions: ME-180 SIE beta-lactamase reporter, IL-6 stimulated, 5 h; at 7.69 µM (top of the series) unless noted;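 note: ME-180 cervical cancer cells given 40 pM IL-6 alongside compound; SIE-controlled beta-lactamase reporter measured as 460/530 nm FRET emission ratio; % is set by controls: 0 for no effect and ±100 for the full control effect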
In short: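 IL-6/STAT signaling read in ME-180 cells via an SIE beta-lactamase reporter. Stimulus was 40 pM IL-6 (its AC50) for 5 hrs, so both activation and inhibition register.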

[6] = biological target: Glucocorticoid receptor (Homo sapiens) (UniProt P04150); test: GR-EFC Redistribution (AID 451; calls by dose curve; note: potency is the fitted concentration of half-maximal effect); conditions: CHO-K1 GR-EFC translocation, beta-gal luminescence, 2 h
Glucocorticoid receptor (Homo sapiens), sequence (P04150 whole entry, looked up, the tested form may be a part): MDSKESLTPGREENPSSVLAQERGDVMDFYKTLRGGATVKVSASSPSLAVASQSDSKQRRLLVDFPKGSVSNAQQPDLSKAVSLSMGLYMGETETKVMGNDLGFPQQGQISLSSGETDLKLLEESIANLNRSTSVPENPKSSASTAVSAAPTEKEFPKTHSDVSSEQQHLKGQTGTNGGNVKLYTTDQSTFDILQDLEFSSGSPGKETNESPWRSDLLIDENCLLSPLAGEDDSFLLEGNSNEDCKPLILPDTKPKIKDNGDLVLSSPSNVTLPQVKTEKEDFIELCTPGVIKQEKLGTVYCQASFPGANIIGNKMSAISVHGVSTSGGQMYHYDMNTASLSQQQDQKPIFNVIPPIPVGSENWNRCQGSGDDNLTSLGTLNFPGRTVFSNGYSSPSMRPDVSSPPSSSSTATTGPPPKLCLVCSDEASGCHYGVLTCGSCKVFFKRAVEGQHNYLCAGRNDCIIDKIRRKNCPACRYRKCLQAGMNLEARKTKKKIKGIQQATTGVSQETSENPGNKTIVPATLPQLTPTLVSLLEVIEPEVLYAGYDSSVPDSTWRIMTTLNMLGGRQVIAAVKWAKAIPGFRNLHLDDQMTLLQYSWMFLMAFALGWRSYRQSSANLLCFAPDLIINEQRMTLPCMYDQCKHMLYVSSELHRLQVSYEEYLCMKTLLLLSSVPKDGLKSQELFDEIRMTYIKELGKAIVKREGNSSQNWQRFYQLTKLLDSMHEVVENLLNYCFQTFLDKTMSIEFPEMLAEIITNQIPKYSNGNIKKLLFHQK
In short: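 CHO-K1 cells stably expressing nuclear-localized β-gal enzyme acceptor and GR fused C-terminally to the enzyme donor fragment; ligand-driven nuclear translocation restores β-gal by complementation. Compounds titrated up to 46 uM final, 2 h at 37 °C; luminescence read.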

[7] = biological target: Mitogen-activated protein kinase 10 (Mus musculus) (UniProt Q61831); test: JNK3 AlphaScreen Assay (AID 530); conditions: JNK3 lysate, c-Jun phosphorylation; series mostly up to 57.1 µM;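 note: kinase came from lysate of stimulated human HepG2 cells; signal reports phosphorylation of biotinylated GST-cJun 1-79 at Ser73 with 10 µM ATP; % is set by controls: 0 for no effect and ±100 for the full control effect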
In short: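 Inhibitors reduce antibody binding to phosphorylated biotin-cJun, lowering AlphaScreen luminescence. Lysates from HepG2 cells pre-activated by IL-1beta plus TNF-alpha supplied JNK3; compounds were titrated.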

[8] = biological target: 3',5'-cyclic-AMP phosphodiesterase 4B (Homo sapiens) (UniProt Q07343); test: qHTS Assay for Inhibitors of PDE-IV (AID 607; active = well fitted activation curve with a large enough effect in the main read-out, with a control signal flat, not every such curve was filed as active; note: % of control where 0% means no effect); conditions: HEK293 ACTOne CNG channel cells, membrane potential fluorescence; series mostly up to 22.9 µM
3',5'-cyclic-AMP phosphodiesterase 4B (Homo sapiens), sequence (Q07343 whole entry, looked up): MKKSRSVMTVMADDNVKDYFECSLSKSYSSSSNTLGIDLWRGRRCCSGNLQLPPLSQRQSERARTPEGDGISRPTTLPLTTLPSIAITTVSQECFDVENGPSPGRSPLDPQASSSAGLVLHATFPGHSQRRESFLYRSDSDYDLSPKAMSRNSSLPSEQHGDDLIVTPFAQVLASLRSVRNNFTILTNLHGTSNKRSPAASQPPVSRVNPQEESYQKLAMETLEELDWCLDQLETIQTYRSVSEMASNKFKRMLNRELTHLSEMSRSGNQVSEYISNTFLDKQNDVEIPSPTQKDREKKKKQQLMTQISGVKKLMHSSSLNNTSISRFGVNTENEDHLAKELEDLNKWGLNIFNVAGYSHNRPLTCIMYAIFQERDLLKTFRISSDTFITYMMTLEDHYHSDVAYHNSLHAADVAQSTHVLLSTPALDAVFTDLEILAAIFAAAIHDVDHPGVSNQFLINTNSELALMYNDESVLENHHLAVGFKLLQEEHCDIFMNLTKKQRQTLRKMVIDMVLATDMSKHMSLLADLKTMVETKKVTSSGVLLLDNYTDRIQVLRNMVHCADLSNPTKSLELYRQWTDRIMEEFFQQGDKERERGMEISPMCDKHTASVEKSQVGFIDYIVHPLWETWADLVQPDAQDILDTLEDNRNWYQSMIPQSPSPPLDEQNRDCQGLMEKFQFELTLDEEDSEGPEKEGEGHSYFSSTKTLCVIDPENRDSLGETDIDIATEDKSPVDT
In short: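 Live HEK293 cells with a modified cyclic nucleotide-gated (CNG) channel report intracellular cAMP via membrane-potential dye fluorescence (ex 535/em 590 nm). Endogenous PDE-IV was targeted. Compounds were tested at up to 22.9 uM final; RO 20-1724 100 uM served as control.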

[9] = biological target: Cytochrome P450 3A4 (Homo sapiens) (UniProt P08684); test: qHTS Assay for Activators of Cytochrome P450 3A4 (AID 885; active = well fitted curve in the direction sought with a large enough effect; an effect the other way counts as inactive or inconclusive; note: nearly all actives have a fitted effect of over 65% in size); conditions: recombinant CYP3A4, Luciferin-PPXE luminescence, 60 min; series mostly up to 57.1 µM
Cytochrome P450 3A4 (Homo sapiens), sequence (P08684 whole entry, looked up): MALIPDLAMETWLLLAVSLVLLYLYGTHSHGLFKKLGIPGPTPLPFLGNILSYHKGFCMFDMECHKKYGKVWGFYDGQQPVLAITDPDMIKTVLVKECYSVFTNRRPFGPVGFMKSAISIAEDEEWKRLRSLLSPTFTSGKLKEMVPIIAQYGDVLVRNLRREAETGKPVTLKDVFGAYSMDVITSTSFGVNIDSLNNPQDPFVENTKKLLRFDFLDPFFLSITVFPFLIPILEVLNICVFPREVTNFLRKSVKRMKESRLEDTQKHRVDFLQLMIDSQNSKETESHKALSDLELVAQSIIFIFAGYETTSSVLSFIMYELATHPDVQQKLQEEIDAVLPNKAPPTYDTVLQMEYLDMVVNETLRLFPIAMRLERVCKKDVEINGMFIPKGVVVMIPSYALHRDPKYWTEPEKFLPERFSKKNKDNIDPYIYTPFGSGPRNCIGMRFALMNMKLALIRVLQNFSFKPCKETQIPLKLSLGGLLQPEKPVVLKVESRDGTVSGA
In short: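 Quantitative HTS format: compounds preincubated with 20nM human CYP3A4 and Luciferin-PPXE substrate at KM, reaction started by NADPH regeneration, stopped after 60 min, luciferase luminescence read 20 min later.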

[10] = Primary qHTS for small molecule stabilizers of the endoplasmic reticulum resident proteome: Secreted ER Calcium Modulated Protein (SERCaMP) assay (AID 1508630; active = well fitted curve in the direction sought with a large enough effect; an effect the other way counts as inactive or inconclusive; note: % is set by controls: 0 for no effect and ±100 for the full control effect); conditions: SH-SY5Y GLuc-SERCaMP (Gaussia luciferase released on ER calcium loss) secretion, thapsigargin, luminescence; series mostly up to 38.4 µM
In short: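 GLuc-SERCaMP-expressing SH-SY5Y cells, pretreated 16 h with compound, are challenged with thapsigargin to empty ER calcium stores; after 4 h, coelenterazine is added directly to the medium and luminescence is imaged.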

[11] = biological target: Glucocorticoid receptor (Homo sapiens) (UniProt P04150); test: GR-GFP Redistribution (AID 450;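 active = compounds whose dose series gives a full or clear partial fitted curve of increased nuclear translocation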; note: potency is the fitted concentration of half-maximal effect); conditions: U2OS GR-GFP nuclear translocation, laser cytometry, 2 h
[12] = biological target: Cytochrome P450 2C19 (Homo sapiens) (UniProt P33261); test: qHTS Assay for Inhibitors and Substrates of Cytochrome P450 2C19 (AID 899; active = well fitted curve in the direction sought with a large enough effect; an effect the other way counts as inactive or inconclusive; note: nearly all actives have a fitted effect of over 60% in size; note: potency is the fitted concentration of half-maximal effect); conditions: recombinant CYP2C19, luciferin-H EGE luminescence; series mostly up to 57.1 µM
Cytochrome P450 2C19 (Homo sapiens), sequence (P33261 whole entry, looked up): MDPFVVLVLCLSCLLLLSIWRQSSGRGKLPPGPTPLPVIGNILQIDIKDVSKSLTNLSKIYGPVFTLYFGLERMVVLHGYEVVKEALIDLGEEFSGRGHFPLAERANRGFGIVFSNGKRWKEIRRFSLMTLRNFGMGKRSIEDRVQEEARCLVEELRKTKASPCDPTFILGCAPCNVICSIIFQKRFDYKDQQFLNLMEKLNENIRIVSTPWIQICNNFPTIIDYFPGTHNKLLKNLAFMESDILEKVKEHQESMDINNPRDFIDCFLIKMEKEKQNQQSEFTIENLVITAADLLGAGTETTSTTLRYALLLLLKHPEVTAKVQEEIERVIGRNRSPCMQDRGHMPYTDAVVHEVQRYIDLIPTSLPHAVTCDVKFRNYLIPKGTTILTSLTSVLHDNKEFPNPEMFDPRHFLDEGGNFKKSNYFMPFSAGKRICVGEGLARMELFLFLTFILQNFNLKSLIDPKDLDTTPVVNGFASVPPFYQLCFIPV
In short: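 In 50mM KPO4, the reaction held 5nM enzyme and KM-level (10uM) Luciferin-H EGE; it ran 60 min at 37C after NADPH regeneration and a 10 min compound preincubation. Luminescence values were scaled to 57uM ketoconazole as complete inhibition.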

[13] = qHTS Assay for Identification of Small Molecule Agonists for Hypoxia Response Element Signaling Pathway (AID 914; active = well fitted activation curve with a large enough effect in the signal ratio, with a control signal flat, not every such curve was filed as active; the % refers to the signal ratio; note: potency is the fitted concentration of half-maximal effect; for activation: % of control where 0% means no effect); conditions: ME-180 (cervical carcinoma) HRE-bla reporter, beta-lactamase ratio, CoCl2, 17 h; activation: active compounds read high
In short: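 Positive modulation of EC50 CoCl2-induced hypoxia response element signaling is measured in ME-180 cells with a beta-lactamase reporter. Compounds are titrated, incubation runs 17 hours, and %Activity derives from the blue/green ratio.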

[14] = biological target: Cytochrome P450 3A4 (Homo sapiens) (UniProt P08684); test: qHTS Assay for Inhibitors and Substrates of Cytochrome P450 3A4 (AID 884; active = well fitted curve in the direction sought with a large enough effect; an effect the other way counts as inactive or inconclusive; note: potency is the fitted concentration of half-maximal effect; nearly all actives have a fitted effect of over 50% in size); conditions: recombinant CYP3A4, Luciferin-PPXE luminescence; series mostly up to 57.1 µM
In short: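 20 nM human CYP3A4 with 25 uM Luciferin-PPXE (at KM) in 200 mM KPO4, preincubated 10 min with compound; NADPH regeneration started a 60 min RT reaction. Luciferin detected by luminescence, normalized to 57 uM ketoconazole as full inhibition.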

COc1ccc(NC(=O)N2CCCC3(CCN(C(=O)c4cccn4C)CC3)C2)cc1
active: Potency [3] 25.1 µM
inactive: Potency [1] > 11.4 µM | activity change, negative = inhibition [2] -2.59% | activity change, negative = inhibition [4] -20.9% | activity, negative = inhibition [5] -3.06% | Potency [6] > 46 µM | Potency [7] | Potency [8] | Potency [9] | outcome [10]

O=C(Nc1cccc(F)c1)N1CCCC2(CCN(C(=O)c3cnccn3)CC2)C1
inactive: Potency [1] > 11.4 µM | activity change, negative = inhibition [2] -5.64% | Potency [3] | activity change, negative = inhibition [4] -3.4% | activity, negative = inhibition [5] -5.83% | Potency [6] > 46 µM | Potency [7] | Potency [9] | outcome [10]

CN1CCN(c2ncc3nc(-c4ccc(Cl)cc4)c(=O)n(CCC#N)c3n2)CC1
active: activity change, negative = inhibition [2] 130% [activator] | Potency [3] 15.8 µM | activity change, negative = inhibition [4] 214% [activator]
inactive: Potency [1] > 11.4 µM | Potency [11] > 9.22 µM | Potency [6] > 46 µM | Potency [7] | Potency [8] | Potency [12] | outcome [10]

COCC(=O)N1CCC2(CCCN(c3cccc(-c4ccccc4)c3)C2)CC1
inactive: Potency [1] > 11.4 µM | activity change, negative = inhibition [2] -22.8% | activity change, negative = inhibition [4] 17% | activity, negative = inhibition [5] -10.6% | Potency [6] > 46 µM | Potency [7] | Potency [9] | outcome [10]
active: Potency [3] 15.8 µM

Cn1cc(-c2nc3cnc(Oc4ccccc4)nc3n(CCC#N)c2=O)c2ccccc21
inactive: Potency [1] > 11.4 µM | activity change, negative = inhibition [2] 5.74% | activity change, negative = inhibition [4] 7.14% | Potency [11] > 9.22 µM | Potency [6] > 46 µM | Potency [7] | Potency [8] | Potency [9] | outcome [10]
active: Potency [3] 3.16 µM | Potency [13] 3.16 µM

Cn1cccc1C(=O)N1CCC2(CCCN(c3ccc(-c4ccccc4)cc3)C2)CC1
inactive: Potency [1] > 11.4 µM | activity change, negative = inhibition [2] 15.7% | activity change, negative = inhibition [4] -14.9% | activity, negative = inhibition [5] 3.39% | Potency [6] > 46 µM | Potency [8] | outcome [10]
active: Potency [3] 15.8 µM

CCNc1ncc2nc(-c3ccc(OC)cc3)c(=O)n(-c3ccc(OC)cc3)c2n1
inactive: Potency [1] > 11.4 µM | activity change, negative = inhibition [2] -16% | Potency [3] | activity change, negative = inhibition [4] -5.13% | Potency [11] > 9.22 µM | Potency [6] > 46 µM | Potency [7] | Potency [9] | outcome [10]

O=C(c1ccncc1)N1CCC2(CC1)CCN(c1ncccn1)CC2
active: Potency [3] 20 µM | Potency [12] 2.51 µM
inactive: Potency [1] > 11.4 µM | activity change, negative = inhibition [2] -2.2% | activity change, negative = inhibition [4] 11.7% | Potency [6] > 46 µM | Potency [7] | Potency [8] | outcome [10]

O=C(c1cnccn1)N1CCC2(CC1)CN(c1cccc(-c3ccccc3)c1)C2
active: Potency [3] 15.8 µM
inactive: Potency [1] > 11.4 µM | activity change, negative = inhibition [2] -8.05% | activity change, negative = inhibition [4] -5.73% | Potency [6] > 46 µM | Potency [8] | Potency [9] | outcome [10]

N#Cc1cccc(NC(=O)N2CC[C@@]3(CCCN(S(=O)(=O)c4ccccc4)C3)C2)c1
active: Potency [3] 25.1 µM | Potency [14] 3.16 µM
inactive: Potency [1] > 11.4 µM | activity change, negative = inhibition [2] -14% | activity change, negative = inhibition [4] 3.6% | activity, negative = inhibition [5] -7.29% | Potency [7] | Potency [8] | Potency [9] | outcome [10]

COC(=O)N1CCC[C@@]2(CCN(C(=O)Nc3ccc(OC)cc3)C2)C1
inactive: Potency [1] > 11.4 µM | activity change, negative = inhibition [2] -11% | Potency [3] | activity change, negative = inhibition [4] -1.85% | activity, negative = inhibition [5] 3.7% | Potency [6] > 46 µM | Potency [7] | Potency [9] | outcome [10]

N#Cc1cccc(NC(=O)N2CCCC3(CCN(C(=O)c4cnccn4)CC3)C2)c1
active: Potency [3] 20 µM
inactive: Potency [1] > 11.4 µM | activity change, negative = inhibition [2] -1.03% | activity change, negative = inhibition [4] -9.23% | activity, negative = inhibition [5] 0.635% | Potency [6] > 46 µM | Potency [7] | Potency [9] | activation [13] 0.071% | outcome [10]

O=C(Oc1ccccc1)N1CCC[C@@]2(CCN(c3ccccn3)C2)C1
inactive: Potency [1] > 11.4 µM | activity change, negative = inhibition [2] 7.28% | activity change, negative = inhibition [4] -24.6% | activity, negative = inhibition [5] 9.87% | Potency [6] > 46 µM | Potency [7] | Potency [9] | outcome [10]
active: Potency [3] 7.94 µM | Potency [12] 5.01 µM

COc1ccc(Oc2ncc3nc(-c4cccs4)c(=O)n(-c4ccccc4)c3n2)cc1
active: Potency [3] 3.16 µM | Potency [14] 2.51 µM | Potency [13] 2.51 µM
inactive: Potency [1] > 11.4 µM | activity change, negative = inhibition [2] 21.1% | activity change, negative = inhibition [4] 8.33% | Potency [11] > 9.22 µM | Potency [6] > 46 µM | Potency [7] | Potency [8] | Potency [9] | outcome [10]

COc1cccc(Cn2c(=O)c(-c3cccc(C#N)c3)nc3cnc(Nc4ccccc4)nc32)c1
inactive: Potency [1] > 11.4 µM | activity change, negative = inhibition [2] -3.95% | Potency [3] | activity change, negative = inhibition [4] -12.1% | activity, negative = inhibition [5] -14.2% | Potency [6] > 46 µM | Potency [7] | Potency [8] | Potency [9] | outcome [10]

O=C(c1cnccn1)N1CCC[C@@]2(CCN(Cc3ccncc3)C2)C1
active: Potency [3] 15.8 µM
inactive: Potency [1] > 11.4 µM | activity change, negative = inhibition [2] -3.77% | activity change, negative = inhibition [4] 7.13% | activity, negative = inhibition [5] -5.95% | Potency [6] > 46 µM | Potency [7] | Potency [8] | Potency [9] | outcome [10]
